D1 allo mod: allosteric modulators of human D1 dopamine receptor | P21728 | HEK293 D1, CRE-luciferase, dopamine EC30 potentiation; actives deviate in either direction | B-score at 10 µM | 5.9% of 58,000 active | AID 641;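 active = luminescence count or its row- and column-corrected plate score outside the 99.7% band of the plate's sample wells, on either side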
Target sequence (P21728 whole entry, looked up): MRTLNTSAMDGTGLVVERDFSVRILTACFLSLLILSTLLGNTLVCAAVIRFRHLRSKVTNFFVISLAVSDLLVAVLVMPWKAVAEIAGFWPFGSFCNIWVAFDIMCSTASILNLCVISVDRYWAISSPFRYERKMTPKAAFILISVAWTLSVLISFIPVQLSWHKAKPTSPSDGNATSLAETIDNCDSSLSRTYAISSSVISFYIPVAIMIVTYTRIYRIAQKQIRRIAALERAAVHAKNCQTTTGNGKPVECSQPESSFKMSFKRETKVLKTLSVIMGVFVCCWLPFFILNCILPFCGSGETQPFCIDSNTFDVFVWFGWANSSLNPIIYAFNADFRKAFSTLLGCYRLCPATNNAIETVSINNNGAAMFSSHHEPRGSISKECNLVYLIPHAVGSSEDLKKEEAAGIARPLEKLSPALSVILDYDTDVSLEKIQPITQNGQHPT
Candida biofilm: kills Candida albicans biofilms; C. albicans biofilm + clotrimazole, Alamar Blue; inhibition, % at 6 µM; 0.14% of 85,000 active; AID 834;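 active = inhibition above 20%; inactive = inhibition below 20%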;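 note: preformed 24 hr biofilms exposed to compound for 48 hr; 0% = biofilm without compound and 100% = blank killed by clotrimazole plus chlorhexidine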
PLAP act: activators of human placental alkaline phosphatase; 1.2% of 96,000 active; purified PLAP enzyme, luminescent substrate read-out; active compounds read high; P05187; activation fold at 20 µM; in the data active = activation fold above about 2
TNAP act mid DEA: human TNAP activation, intermediate phosphate acceptor; P05186; purified TNAP, CDP-star luminescence, 100 mM DEA, 30 min; active compounds read high; scale: 0 levamisole-inhibited, 1 vehicle-only enzyme; activation factor at 20 µM; 64,000 tested, under 10 active; AID 813;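 active = activation factor of at least 2 at 20 µM, relative to controls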
hDAT+cocaine: modulates human dopamine transporter uptake under cocaine; LLC-PK1 hDAT cells, [14C]-dopamine uptake with cocaine IC80; actives deviate in either direction; 1.3% of 110,000 active; AID 449768; Q01959; B-score at 10 µM;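 active = Z score or B-score, a plate-position-corrected score, falls beyond the plate's 99.7% confidence bounds, in either direction; inactive = both scores lie inside the 99.7% bounds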;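 note: scored against the spread of the other compound wells on the same plate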
HePTP inhibitor: inhibitors of human HePTP phosphatase; P35236; recombinant HePTP phosphatase activity, OD absorbance; inhibition, % at 20 µM; 0.64% of 110,000 active; in the data active = inhibition above about 50%;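 note: plate controls were vehicle for no effect and reference inhibitor for full effect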
D1 mod confirm: D1 receptor (human) allosteric modulation, confirmed. shares compounds with D1 allo mod. 88% of 2,200 active. luminescence at 10 µM. HEK293 D1 CRE-luciferase, dopamine EC30 potentiation; active compounds read high. AID 642;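 active = luminescence in either of two replicates above the same-plate mean plus 3 SD of the low-dose dopamine control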
D1 no dopamine: secondary test of D1 modulators: activity without dopamine | 0.8% of 1,900 active | AID 646 | HEK293 D1 CRE-luciferase, luminescence, no dopamine; active compounds read high | luminescence at 10 µM | shares compounds with D1 allo mod; in the data active = luminescence above about 3900
Isoprot counter: alters isoproterenol CRE-luciferase response in HEK293 cells. shares compounds with D1 allo mod. HEK293 D1 CRE-luciferase, isoproterenol EC30 counter-screen; active compounds read high. luminescence at 10 µM. 63% of 2,200 active. AID 647;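 active = luminescence in either replicate above plate mean of wells with a partly effective reference agonist dose plus 3 SD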;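 note: isoproterenol raises cAMP through native beta-adrenoceptor Gs so signal bypasses D1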
Starred values were filed as active, the others as inactive; nt = no result given. Many of the other results were omitted from the sample, so hits are more common in it than they were.

SMILES	D1 allo mod	Candida biofilm	PLAP act	TNAP act mid DEA	hDAT+cocaine	HePTP inhibitor	D1 mod confirm	D1 no dopamine	Isoprot counter
CC(=NCc1cccnc1)c1c(O)n(Cc2ccccc2)c(=O)[nH]c1=O	2.1	4	nt	0.9	1.5	8	nt	nt	nt
COC(=O)c1c(C)[nH]c(C(=O)C(Cc2ccccc2)N(C)C)c1C (stereo unspecified)	9.7*	-3	1.6	1	-0.32	3	4780	1584	2408
O=C1CN=C(c2ccc(Br)cc2)c2oc3ccccc3c2N1	nt	nt	0.9	nt	-0.17	nt	nt	nt	nt
O=C1NC(=S)N(c2cccc(Br)c2)C(=O)/C1=C/C=C/c1ccccc1	nt	nt	nt	nt	nt	45	nt	nt	nt
CCOC(=O)c1c(C)n(Cc2ccccc2)c2ccc(OCC(O)Cn3nc(C)cc3C)cc12 (stereo unspecified)	nt	6	nt	nt	0.64	nt	nt	nt	nt
C[C@H]1OC[C@@H](C[N+](C)(C)C)O1	5.7*	10	nt	0.9	-0.53	3	10372*	nt	2732
O=c1c2ccccc2nc(-c2ccccc2F)n1-c1ccccc1Cl	nt	nt	nt	nt	nt	-5	nt	nt	nt
COC(=O)c1cccc(-c2ccc(C=C3C(=O)NC(=S)NC3=O)o2)c1	nt	nt	nt	nt	nt	4	nt	nt	nt
CC(=O)c1cccc(NC2=NCC(C)S2)c1 (stereo unspecified)	5.6*	8	0.9	1	0.0051	-3	8688*	1744	3220*
O=C1CN=C(c2ccccc2)c2oc3ccc(Br)cc3c2N1	7.4*	5	0.8	0.9	1.6	8	15276*	nt	4176*
CC(C)[C@@]1(NC(=O)[C@@H]2C=C3c4cccc5[nH]cc(c45)C[C@H]3N(C)C2)O[C@@]2(O)[C@@H]3CCCN3C(=O)[C@H](Cc3ccccc3)N2C1=O	34*	0	nt	1	nt	13	18320*	19392*	36764*
CCCCn1c(=O)c(C(=O)Nc2cnccn2)c(O)c2ccccc21	6.8*	0	1.6	0.9	0.054	9	8352*	1312	3092
CCC1(CC)C(=O)NC(=NCCc2c[nH]c3ccccc23)NC1=O	4.8*	5	1.1	0.9	-2.2	2	6976*	1520	4428
O=C(CCN1C(=O)COc2ccccc21)N1CCC2(CC1)OCCO2	3.8*	6	1	1	0.31	0	5480	nt	2376
Cc1[nH]c2ccccc2c1CN1CCOCC1	nt	nt	nt	nt	nt	-8	nt	nt	nt
CCC(=NC1CC1)c1c(O)n(C2CCCCC2)c(=O)[nH]c1=O	17*	7	1.1	0.9	-0.68	0	12336*	1856	4136*
CN1C(=O)c2ccccc2Sc2ccc(C(=O)N3CCC4(CC3)OCCO4)cc21	9.6*	2	1	1	nt	5	5288	nt	2560
CC(C)[C@@]1(NC(=O)[C@@H]2C[C@@H]3c4cccc5[nH]cc(c45)C[C@H]3N(C)C2)O[C@@]2(O)[C@@H]3CCCN3C(=O)[C@H](Cc3ccccc3)N2C1=O	36*	4	nt	0.9	3.6*	14	27264*	22332*	30404*
CCOC(=O)c1c(C)n(Cc2ccccc2)c2ccc(OCC(O)Cn3nc(C)nc3C)cc12 (stereo unspecified)	4.5*	0	1.6	1	nt	5	17284*	1904	5888*
Cc1[nH]c2cc(S(=O)(=O)O)c(Oc3ccccc3)cc2c1CCN	nt	nt	nt	nt	nt	41	nt	nt	nt
CCOC(=O)c1ccc(-c2ccc(C=C3C(=O)NC(=S)NC3=O)o2)cc1	nt	nt	nt	nt	nt	-8	nt	nt	nt
O=C1NC(=O)N(c2ccccc2F)C(=O)/C1=C/c1ccc(-c2cc(C(=O)O)ccc2Cl)o1	nt	nt	nt	nt	nt	14	nt	nt	nt
CC1(C)CN=C(Nc2nc3ccccc3s2)S1	2.9*	1	1.1	1.1	-0.52	-6	8344*	1008	2828
CCCCn1c(O)c(C(C)=NC(C)c2ccccc2)c(=O)[nH]c1=O (stereo unspecified)	9.7*	11	1	0.9	0.021	2	17520*	1544	3888*
O=C(Nc1nc2ccccc2s1)C(Cl)(Cl)Cl	nt	nt	nt	nt	nt	7	nt	nt	nt
CCCCSc1nc2ccccc2c(=O)n1-c1cccc(C)c1	nt	nt	nt	nt	nt	6	nt	nt	nt
CC(C)[C@H]1C(=O)N2CCC[C@H]2[C@]2(O)O[C@](NC(=O)[C@@H]3C=C4c5cccc6[nH]cc(c56)C[C@H]4N(C)C3)(C(C)C)C(=O)N12	37*	nt	nt	0.9	0.56	-11	25260*	20144*	39792*
CCC(=NCc1cccnc1)c1c(O)n(Cc2ccccc2)c(=O)[nH]c1=O	4.8*	6	1.7	0.9	-0.002	8	11204*	1512	2944*
O=c1c2ccccc2nc(-c2ccc([N+](=O)[O-])cc2)n1-c1cccc(Cl)c1	nt	nt	nt	nt	nt	-3	nt	nt	nt
CCOC(=O)c1c(C)[nH]c(C(=O)C(Cc2ccccc2)N(C)C)c1C (stereo unspecified)	nt	nt	1.5	nt	nt	nt	nt	nt	nt

Screening results as filed in PubChem BioAssay.
